PubChem BioAssay (NCI)
Compounds without any hit were thinned out: in the full panel of roughly 83,000, 20% have a hit.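 48-hour exposure, single concentration, 96-well plates; percent growth endpoint where 0 means no net growth. Active: below 10.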 A number with no mark means an inactive call. Active and inactive are the calls of the source.

Each molecule was assayed on SR leukemia (assay: NCI-60 one-dose screen, 48 h (100 = growth as untreated, 0 = no growth, -100 = all killed)). Settings: 10 µM unless noted.
Method: Growth inhibition of the SR human tumor cell line is measured as a screen for anti-cancer activity. Cells are grown in 96 well plates and exposed to the test compound for 48 hours. Compounds are tested at a single concentration, which is 10^-5 M for most compounds. The reported endpoint is percent growth (GI% or GIPRCNT), where numbers from 0 - 100% represent growth inhibition, and numbers from -100% - 0 represent cell death. For example, a value of 40 represents 60% growth inhibition. A value of 0 means no net growth occurred over the course of the experiment. A value of -40 indicates 40% of cells at the beginning of the experiment died by the end of the experiment. A value of -100 means all cells are dead at the end of the experiment.
NCI-60 Human Tumor Cell Lines Screen was performed using the standard one-dose NCI protocol, which is described in more detail at https://dtp.cancer.gov/discovery_development/nci-60/default.htm.
Compounds with GIPRCNT values below 10 were considered active. Activity score was based on GIPRCNT using the following formula: […]
Score is 0 for GIPRCNT values of 100 or above, 50 for GIPRCNT values of 0, and 100 for GIPRCNT values of -100.
`Fc1ccc2c(-c3cncn3CCc3ccccc3)c[nH]c2c1` gave a growth of 96.3%.
With `O=C(CCN1CCCC1)Nc1ccc2c(NCCCCc3ccccc3)c3ccccc3nc2c1` the growth was -29% (active).
In the case of `Cc1ccc(C(=O)/C(=C/c2ccc([N+](=O)[O-])cc2)SCc2ccc(Cl)cc2)cc1`, the growth was 11.4%.
For `Brc1ccc2[nH]cc(-c3cncn3CCc3ccccc3)c2c1`, the growth was 40.7%.
Molecule `O=C(O)c1ccc2c(c1)C(=O)N(Cc1ccccc1)C2=O` has a growth of 101%.
Molecule `NC(=NCCCOc1ccc(F)cc1)Nc1ccc(Cl)cc1` has a growth of 72%.
`CCN(CC)c1ccc(C(=O)c2ccccc2)cc1` gave a growth of 86.2%.
`COc1cc2oc(-c3cccc(C(=O)Nc4ccc(Br)cc4)c3)cc(=O)c2c(OC)c1OC` was tested, and the growth was 18.4%.
In the case of `Cn1c(-c2c(N)n(CCCN3CCOCC3)c3nc(C#N)c(C#N)nc23)nc2ccccc21`, the growth was -57.7% (active).
With `COc1cc2oc(-c3cccc(C(=O)Nc4ccc5c(c4)OCO5)c3)cc(=O)c2c(O)c1OC` the growth was 75.9%.
In the case of `C=C(C)[C@@H]1CC[C@]2(C(=O)N3CCN(C)CC3)CC[C@]3(C)[C@H](CC[C@@H]4[C@@]5(C)CC[C@H](OCCC#N)C(C)(C)[C@@H]5CC[C@]43C)[C@@H]12`, the growth was 3.86% (active).
Work on `CN[C@@H](C)C(=O)N[C@H]1CCS[C@H]2CC(C)(C)[C@@H](C(=O)N[C@H]3c4ccccc4C[C@H]3OCC#CC#CCO[C@@H]3Cc4ccccc4[C@@H]3NC(=O)[C@H]3N4C(=O)[C@@H](NC(=O)[C@H](C)NC)CCS[C@H]4CC3(C)C)N2C1=O` yielded a growth of 36.1%.
In the case of `CCN(CC)CC[n+]1cc2cc(OC)c(OC)cc2c2ccc3cc4c(cc3c21)OCO4`, the growth was -11.3% (active).
`COc1cc2c(cc1OC)C(=O)/C(=C/c1cc(C)c(O)c(C)c1)S2` was tested, and the growth was 18.7%.
With `O=C(Cc1ccccc1)NNc1nc(Cl)nc(N2CCN(C(c3ccccc3)c3ccccc3)CC2)n1` the growth was 10.7%.
For `CC(=O)CCC(=O)OCc1cc(=O)c(O)co1`, the growth was 86.4%.
`COc1cccc(-c2nc3occn3c2-c2ccnc(NCCCNS(=O)(=O)c3ccc(C(F)(F)F)cc3)n2)c1` showed a growth of 97.2%.
Work on `CN1[C@@H]2CC[C@H]1/C(=C\c1ccccc1)C(=O)/C2=C/c1ccccc1` yielded a growth of 19.2%.
`Cc1cnc(C(=O)Nc2nc3ccc(S(=O)(=O)Nc4ccc(C(C)(C)C)cc4)cc3[nH]2)cn1` gave a growth of 12.3%.
In the case of `CCN(CC)CCn1c(=O)c2cc(OC)c(OC)cc2c2ccc3cc4c(cc3c21)OCO4`, the growth was -14.9% (active).
`Cc1ccc(-n2c3c(c(-c4ccccc4)c2-c2ccccc2)C2=NCCN2C=N3)cc1` gave a growth of 80%.
In the case of `NS(=O)(=O)c1ccc(CCn2c(SCC(=O)c3ccc(Cl)cc3)nc3ccccc3c2=O)cc1`, the growth was 100%.
With `COc1cc(/C(C)=C(\c2ccc(Cl)cc2)c2ccc(OCCN(C)C)cc2)ccc1F` the growth was 0.487% (active).
With `O=C(Cn1c[n+](CC(=O)c2ccc([N+](=O)[O-])cc2)c2ccccc21)Nc1cccc2cccnc12` the growth was 61.8%.
In the case of `COc1ccc2nc(-c3ccc(-c4noc(-c5cc(OC)c(OC)c(OC)c5)n4)cc3)[nH]c2c1`, the growth was 18.9%.
For `COc1ccc(/C=C2\Oc3cc(OCCCN4CCCCC4)ccc3C2=O)cc1OC`, the growth was -18.7% (active).
`Cc1c(C(=O)NCCC(=O)NO)sc2ncnc(Nc3ccc(NC(=O)Nc4cccc(C(F)(F)F)c4)cc3)c12` was tested, and the growth was 101%.
In the case of `CCOC(=O)c1cc(C#N)n2ccc3ccccc3c12`, the growth was 115%.
`COc1ccc(C(=O)c2cc(C)c(OC)c(C)c2)c(OC)c1NC(C)=O` was tested, and the growth was 29.3%.
`COc1cc(-c2csc(NC(=O)c3cc(F)cc(C(F)(F)F)c3)n2)cc(OC)c1OC` was tested, and the growth was 16.1%.
Work on `COc1ccc(/C=C2\COc3ccc(-c4ccccc4)cc3C2=O)c(OC)c1` yielded a growth of 69.1%.
In the case of `COc1cc2c(=O)n(CCN)c3c4cc5c(cc4ccc3c2cc1OC)OCO5`, the growth was -26% (active).
`CC1(C)CC(O)CCCCCCOc2c(CN)cccc2NC(=O)c2nc(cnc2N)-c2ccc(cc2)S1(=O)=O` (stereo not given) was tested, and the growth was -16.8% (active).
With `COc1cc(CC(=O)c2ccc(O)c(OC)c2)ccc1O` the growth was 90.1%.
With `Cc1nc(N)nc(N[C@@H](C)c2nc3cccc(NCc4ccc(C(=O)NO)cc4)c3c(=O)n2-c2ccccc2)n1` the growth was 33.3%.
`C=C1C(=O)O[C@H]2[C@H]1CC/C(COC(=O)NCC(C)c1ccc(CC(C)C)cc1)=C\CC[C@@]1(C)O[C@@H]21` (stereo not given in full) was tested, and the growth was -2.59% (active).
For `CCCCCCNC(=O)Oc1ccc(/C(=C(\C)c2ccccc2)c2ccc(OCCCN(C)C)cc2)cc1`, the growth was 2.09% (active).
`Nc1n[nH]c2cccc(C#Cc3cccc(C(=O)Nc4cccc(C(F)(F)F)c4)c3)c12` gave a growth of 72%.
`OC(c1cccc(C(F)(F)F)c1)c1cnccc1NC1CCCCC1` (stereo not given) showed a growth of 51.6%.
Work on `O=S(=O)(NCCNc1nccc(-c2c(-c3cccc(O)c3)nc3occn23)n1)c1ccc(C(F)(F)F)cc1` yielded a growth of 110%.
